This note sets out measurements from PubChem BioAssay (Tox21).

Values without a mark were called inactive. Inconclusive results are not listed. Active and inactive are the calls of the source. Unless noted, the call rests on the fitted dose curve; in most records, active means well fitted curve in the direction sought with a large enough effect in the repeat runs; inconclusive means weak or mixed curves; inactive means no such curve, though single readings can be large; an effect the other way counts as inactive or inconclusive.

The nature of experiment [1]: qHTS assay to identify small molecule agonists of the estrogen receptor alpha (ER-alpha) signaling pathway in the presence of an antagonist - cell viability counter screen (AID 1259386).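 Further: series mostly up to about 92 µM; cells exposed to compounds for 22 h at 37 °C before the viability read; nearly all actives have a fitted effect of over 30% in size.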 Put shortly:
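Read-out: CellTiter-Fluor fluorescence after 1hr reagent incubation, measured in the same wells as the luciferase readout. VM7Luc4E2 cells were exposed to 15 compound concentrations with 10.0nM ICI-182,780 for 22hr at 37C.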
Background: Quantitative high-throughput screening tests each substance at several concentrations.

The target in experiment [2] is Progesterone receptor (Homo sapiens) (UniProt P06401). Description: qHTS assay to identify small molecule antagonists of the progesterone receptor (PR) signaling pathway (AID 1346795; active means well fitted inhibition curve with a large enough effect in the signal ratio in the repeat runs, not every such curve was filed as active; the % refers to the signal ratio; further: potency means the concentration at half of the fitted maximal effect). In outline:
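In HEK293T cells bearing the PR-UAS-bla reporter, compound effects on promegestone-driven (1 nM) beta-lactamase expression are assessed after 16 hr using a fluorescent FRET substrate incubated 2 hr at room temperature.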

The nature of experiment [3]: qHTS assay to identify small molecule antagonists of the TGF-beta/Smad signaling pathway - cell viability counter screen (AID 1346824). Further: nearly all actives have a fitted effect of over 50% in size. In outline:
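SBE-bla HEK 293T cells were plated overnight at 37 C, then given compounds in DMSO plus TGF-beta1 (added as 0.25 ng/mL solution) for 5 hr. After the bla read, CellTiter-Glo was added to the same wells and luminescence read after 30 min at room temperature.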

Experiment [4] can be described thus: qHTS assay to identify small molecule agonists of the TGF-beta/Smad signaling pathway - cell viability counter screen (AID 1346829). Further: top concentration of the series differs between compounds; nearly all actives have a fitted effect of over 45% in size. In outline: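 Here the cytotoxicity of library compounds is measured in SBE-bla HEK 293T cells treated for 5 hr, using CellTiter-Glo added to wells already read for the beta-lactamase reporter.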
The nature of experiment [5]: qHTS assay to identify small molecule agonists of the TGF-beta/Smad signaling pathway (AID 1346859; active means well fitted activation curve with a large enough effect in the signal ratio in the repeat runs, not every such curve was filed as active; the % refers to the signal ratio; further: potency means the concentration at half of the fitted maximal effect; on activation: series mostly up to about 77 µM). Put shortly:
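Each well held 4,000 SBE-bla HEK 293T cells incubated overnight before compound addition; 5 hr later the cleavable FRET substrate went on for 2 hr at room temperature, and fluorescence was read at two emissions.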

The nature of experiment [6]: Human pregnane X receptor (PXR) small molecule agonists, qHTS cell viability counter screen (AID 1346977). Further: nearly all actives have a fitted effect of over 50% in size. In outline:
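Tox21 qHTS format; PXR-Luc HepG2, 2,000/well, charcoal-stripped FBS 5%. Cpd exposure 24hr. Read: CellTiter-Fluor fluorescence, multiplexed with luciferase.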

The nature of experiment [7]: Caspase-3/7 induction in HepG2 cells by small molecules, qHTS assay (AID 1346978). Further: nearly all actives have a fitted effect of over 15% in size. Put shortly:
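Wild-type HepG2 cells (2,000/well) were settled 5 h at 37 C, 5% CO2, then exposed to compounds in DMSO for 17 h. Caspase-3/7 activity was read by luminescence 30 min after adding Caspase-Glo 3/7 reagent at room temperature.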

The nature of experiment [8]: Caspase-3/7 induction in CHO-K1 cells by small molecules, qHTS assay (AID 1346980). Further: nearly all actives have a fitted effect of over 15% in size. In outline:
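Wild-type cells were seeded at 1,500 per well and settled 5 hr at 37 C, 5% CO2, then exposed to DMSO-dissolved compounds for 17 hr. Caspase-Glo 3/7 reagent was added, and luminescence was read after 30min at room temperature.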

Experiment [9] addresses Nuclear receptor subfamily 1 group I member 2 (Homo sapiens) (UniProt O75469). The experiment in a line: Human pregnane X receptor (PXR) small molecule agonists, qHTS assay (AID 1346982). Further: nearly all actives have a fitted effect of over 35% in size. Further: potency means the concentration at half of the fitted maximal effect. In outline: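 HepG2 PXR-Luc reporter line, 5% charcoal-stripped FBS; 5 hr pre-incubation, compound (DMSO) 24 hr at 37 C/5% CO2; ONE-Glo 30 min RT; luminescence read-out.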
Experiment [10] has as its target Cytochrome P450 2D6 (Homo sapiens) (UniProt P10635). The experiment in a line: Cytochrome P450 Family 2 Subfamily D Member 6 (CYP2D6) small molecule antagonists: luciferase reporter qHTS assay (AID 1671196). Further: nearly all actives have a fitted effect of over 50% in size. Further: potency means the concentration at half of the fitted maximal effect. In outline: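 Luminogenic proluciferin substrate, CYP2D6 enzyme; 10 min RT preincubation with compound, NADPH regeneration system added, 1 h RT. Stop/detection reagent, 20 min RT, luminescence read (RLU). Signal proportional to CYP activity.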

Experiment [11] in a line: qHTS assay to identify small molecule antagonists of the progesterone receptor (PR) signaling pathway - cell viability counter screen (AID 1346798). Further: series mostly up to about 92 µM; nearly all actives have a fitted effect of over 50% in size. In outline:
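Following a 4 hr attachment, PR-UAS-bla HEK293T cells in charcoal-stripped FBS medium were exposed to compounds with R5020 for 16 hr; CellTiter-Glo was added and luminescence read after 30 min at room temperature.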

For experiment [12], the target named is Thyrotropin-releasing hormone receptor (Homo sapiens) (UniProt P34981). The experiment in a line: qHTS assay to identify small molecule antagonists of the thyrotropin-releasing hormone receptor (TRHR) signaling pathway (AID 1346877; active means well fitted inhibition curve with a large enough effect in the repeat runs, not every such curve was filed as active; further: series mostly up to about 51 µM). Put shortly:
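HEK293/TRHR cells, 18 h, 37 °C; Ca2+ dye 2 h; cpd 5 min RT; TRH 1 nM final; fluorescence read 3 min, 1 s intervals; 15 concs, triplicate.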

Experiment [13] shares this target. The experiment in a line: qHTS assay to identify small molecule agonists of the thyrotropin-releasing hormone receptor (TRHR) signaling pathway (AID 1346891; calls by dose curve; further: series mostly up to about 58 µM). Put shortly: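 Screening of agonists relied on calcium signalling in HEK293 cells expressing human TRHR: dye loading 2 h at 37 °C preceded compound addition and a 3-min fluorescence time course.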
Experiment [14] is described as follows: Caspase-3/7 induction in CHO-K1 cells by small molecules, qHTS cell viability counter screen (AID 1346979). Further: nearly all actives have a fitted effect of over 35% in size. Further: potency means the concentration at half of the fitted maximal effect. In outline: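 CellTiter-Fluor viability check, qHTS format: wild-type CHO-K1, 16hr compound treatment, 1hr reagent incubation, fluorescence read.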
Experiment [15] can be described thus: Caspase-3/7 induction in HepG2 cells by small molecules, qHTS cell viability counter screen (AID 1346981). Further: series mostly up to about 92 µM; nearly all actives have a fitted effect of over 30% in size. In outline: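 Fluorescence read-out of live-cell protease activity (CellTiter-Fluor) after 1 hr with reagent. This was measured in the same wells as the caspase-3/7 luminescence, on HepG2 cells exposed to DMSO-dissolved compounds for 16 hr at 37 C.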
In experiment [16] the target is Nuclear receptor subfamily 1 group I member 2 (Rattus norvegicus) (UniProt Q9R1A7). Description: Rat pregnane X receptor (rPXR) activation by small molecules, qHTS assay (AID 1346983). Further: nearly all actives have a fitted effect of over 20% in size. To be noted: rPXR luciferase reporter cells, One-Glo luminescence, 24 h; hits give high values. Put shortly: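 Cell-based rPXR luciferase reporter assay, 2,000 cells per well, rested 5hr at 37 C before compound addition in DMSO, then 24 hr at 37 C. One-Glo reagent was added and luminescence read after 30 min at room temperature.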

In experiment [17] the target is Nuclear receptor subfamily 1 group I member 2 (Homo sapiens) (UniProt O75469). Description: CYP3A4 induction through human pregnane X receptor (PXR) by small molecules, qHTS assay (AID 1346984). Further: nearly all actives have a fitted effect of over 40% in size. Put shortly: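 HepG2-derived DPX-2 line carrying PXR plus a CYP3A4-promoter luciferase reporter; cells plated 5 hr, compound-exposed 24 hr at 37C. CYP3A4 activity probed with 3uM (final) Luciferin-IPA for 3hr, then luciferase read after One-Glo.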

Experiment [18] shares this target. The experiment in a line: Human pregnane X receptor (PXR) activation by small molecules, qHTS assay (AID 1346985). Further: nearly all actives have a fitted effect of over 40% in size. Put shortly:
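DPX-2 cells (HepG2 co-transfected with a PXR response element and a CYP3A4-promoter luciferase construct) were seeded at 2,000 per well, rested 5 hr at 37C, then exposed to DMSO-dissolved compounds for 24 hr. Activation was read as luciferase luminescence.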

Experiment [19] in a line: qHTS assay to identify small molecule agonists of the progesterone receptor (PR) signaling pathway - cell viability counter screen (AID 1346799; calls by dose curve; further: nearly all actives have a fitted effect of over 45% in size). Put shortly: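 Here, 3,000 PR-UAS-bla HEK293T cells per well were treated with compounds for 16 hr after a 6 hr preincubation at 37C and 5% CO2; cell viability is the CellTiter-Glo luminescence signal.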
Experiment [20] addresses Progesterone receptor (Homo sapiens) (UniProt P06401). The experiment in a line: qHTS assay to identify small molecule agonists of the progesterone receptor (PR) signaling pathway (AID 1346784; calls by dose curve; further: nearly all actives have a fitted effect of over 30% in size). Put shortly:
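Compounds were tested for PR agonism in HEK 293T cells bearing a beta-lactamase gene under UAS control. Treatment lasted 16 hr at 37C; signal came from fluorescence of a FRET substrate.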
On the % scale 0 is the no-effect control and ±100 the full control effect.

Chain of Nuclear receptor subfamily 1 group I member 2 (Homo sapiens) (O75469 whole entry, looked up): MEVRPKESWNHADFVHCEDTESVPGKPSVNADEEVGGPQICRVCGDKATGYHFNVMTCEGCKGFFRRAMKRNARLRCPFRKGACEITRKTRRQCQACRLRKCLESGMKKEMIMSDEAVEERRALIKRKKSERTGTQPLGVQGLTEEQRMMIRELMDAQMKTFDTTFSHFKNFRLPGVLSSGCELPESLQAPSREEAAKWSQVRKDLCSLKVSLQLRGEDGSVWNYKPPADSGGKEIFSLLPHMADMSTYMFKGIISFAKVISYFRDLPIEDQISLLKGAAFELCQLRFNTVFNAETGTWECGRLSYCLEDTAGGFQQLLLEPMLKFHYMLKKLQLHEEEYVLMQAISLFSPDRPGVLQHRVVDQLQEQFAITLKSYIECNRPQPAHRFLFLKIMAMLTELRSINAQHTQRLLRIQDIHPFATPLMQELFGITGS
Chain of Thyrotropin-releasing hormone receptor (Homo sapiens) (P34981 whole entry, looked up): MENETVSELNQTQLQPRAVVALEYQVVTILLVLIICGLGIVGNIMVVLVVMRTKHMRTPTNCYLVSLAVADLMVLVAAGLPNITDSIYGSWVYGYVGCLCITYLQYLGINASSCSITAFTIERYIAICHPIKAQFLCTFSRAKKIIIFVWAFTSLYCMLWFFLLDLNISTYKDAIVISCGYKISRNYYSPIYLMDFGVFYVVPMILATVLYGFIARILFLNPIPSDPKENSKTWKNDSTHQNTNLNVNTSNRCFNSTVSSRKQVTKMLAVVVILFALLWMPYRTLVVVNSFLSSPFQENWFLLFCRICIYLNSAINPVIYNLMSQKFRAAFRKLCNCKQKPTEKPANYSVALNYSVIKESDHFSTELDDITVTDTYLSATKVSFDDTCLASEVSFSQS
Chain of Cytochrome P450 2D6 (Homo sapiens) (P10635 whole entry, looked up): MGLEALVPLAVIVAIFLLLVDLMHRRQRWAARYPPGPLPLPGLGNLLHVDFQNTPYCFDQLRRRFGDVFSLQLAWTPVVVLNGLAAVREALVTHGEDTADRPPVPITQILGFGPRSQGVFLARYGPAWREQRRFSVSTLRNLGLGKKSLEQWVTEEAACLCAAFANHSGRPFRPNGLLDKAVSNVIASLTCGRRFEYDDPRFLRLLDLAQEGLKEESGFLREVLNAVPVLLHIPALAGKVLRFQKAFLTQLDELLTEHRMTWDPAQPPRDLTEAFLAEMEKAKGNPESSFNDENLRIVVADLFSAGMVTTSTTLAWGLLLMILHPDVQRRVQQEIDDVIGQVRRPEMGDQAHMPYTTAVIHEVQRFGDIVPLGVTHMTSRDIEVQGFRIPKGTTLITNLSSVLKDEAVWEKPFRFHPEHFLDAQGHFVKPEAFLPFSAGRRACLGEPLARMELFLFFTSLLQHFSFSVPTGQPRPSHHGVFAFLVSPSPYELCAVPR
Chain of Progesterone receptor (Homo sapiens) (P06401 whole entry, looked up): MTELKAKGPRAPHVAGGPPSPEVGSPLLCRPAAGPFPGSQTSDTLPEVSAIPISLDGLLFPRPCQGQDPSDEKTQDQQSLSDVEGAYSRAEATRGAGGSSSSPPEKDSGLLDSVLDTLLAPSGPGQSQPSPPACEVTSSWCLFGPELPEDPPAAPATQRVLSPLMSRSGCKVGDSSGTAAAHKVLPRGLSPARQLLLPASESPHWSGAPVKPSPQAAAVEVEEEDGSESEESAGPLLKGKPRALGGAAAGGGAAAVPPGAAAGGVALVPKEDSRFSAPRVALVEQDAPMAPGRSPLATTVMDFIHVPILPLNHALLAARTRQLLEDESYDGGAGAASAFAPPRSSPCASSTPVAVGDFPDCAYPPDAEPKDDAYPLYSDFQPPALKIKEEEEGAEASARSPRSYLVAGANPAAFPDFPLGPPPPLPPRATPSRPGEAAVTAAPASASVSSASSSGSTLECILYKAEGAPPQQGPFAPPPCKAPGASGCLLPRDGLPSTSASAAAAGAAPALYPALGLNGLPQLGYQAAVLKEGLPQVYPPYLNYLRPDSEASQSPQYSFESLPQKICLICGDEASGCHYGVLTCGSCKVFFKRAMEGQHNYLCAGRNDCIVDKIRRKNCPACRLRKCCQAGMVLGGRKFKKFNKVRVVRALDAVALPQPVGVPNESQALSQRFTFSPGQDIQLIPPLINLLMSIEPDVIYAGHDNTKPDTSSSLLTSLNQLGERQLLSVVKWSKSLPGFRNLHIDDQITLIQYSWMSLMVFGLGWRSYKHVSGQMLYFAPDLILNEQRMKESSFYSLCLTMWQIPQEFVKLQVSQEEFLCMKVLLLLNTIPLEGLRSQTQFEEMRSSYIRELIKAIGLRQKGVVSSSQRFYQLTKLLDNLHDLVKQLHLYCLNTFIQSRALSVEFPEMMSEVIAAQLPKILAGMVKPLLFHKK
Chain of Nuclear receptor subfamily 1 group I member 2 (Rattus norvegicus) (Q9R1A7 whole entry, looked up): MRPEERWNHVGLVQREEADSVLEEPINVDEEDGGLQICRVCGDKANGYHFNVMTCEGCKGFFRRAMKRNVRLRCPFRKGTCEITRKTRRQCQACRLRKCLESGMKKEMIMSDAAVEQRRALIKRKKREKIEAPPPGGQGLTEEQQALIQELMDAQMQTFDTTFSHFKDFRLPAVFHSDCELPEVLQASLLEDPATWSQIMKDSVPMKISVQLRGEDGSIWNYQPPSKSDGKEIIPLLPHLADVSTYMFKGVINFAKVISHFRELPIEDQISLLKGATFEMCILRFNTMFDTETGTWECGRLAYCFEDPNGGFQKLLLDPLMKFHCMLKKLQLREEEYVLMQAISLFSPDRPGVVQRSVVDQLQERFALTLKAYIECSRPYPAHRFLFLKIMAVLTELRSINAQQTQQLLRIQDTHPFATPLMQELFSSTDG

For `Nc1ccc(Oc2ccc(Cl)cc2)cc1`, the Potency entry in [1], in [3], in experiment [4], in experiment [5], in experiment [6] and in experiment [7] was “inactive” throughout. For the same compound, the Potency entry in experiment [8] is “inactive”. Further, the Potency in [2] is 18.9 µM (active); in [9], 33.6 µM (active); in experiment [10] it was 39.1 µM (active).

As for `CCCCC/C=C\C/C=C\CCCCCCCC(=O)O`, the Potency entry in [1], in experiment [2], in experiment [11], in experiment [3], in experiment [4] and in experiment [12] was “inactive” throughout. The Potency entry in [6], in [7], in experiment [8], in [15], in [17] and in experiment [18] was “inactive” each time. Moreover, the compound was classed as inactive in experiment [13]. Further, the Potency in experiment [14] is 60.1 µM (active); in experiment [9] it was 60.1 µM (active); in experiment [10] it was 31.2 µM (active). Also, the max activation in [16] is -4.54%.

For the compound `CCCCCCC1CCCC(=O)O1` (stereo not given), the Potency result in [1], in [11], in experiment [19], in [3], in experiment [4] and in experiment [12] was “inactive” each time. The Potency result in experiment [6], in [7], in [14], in [8] and in experiment [15] was “inactive” throughout. Further, the call in experiment [13] was inactive.

As to `Cc1cc(C(C)(C)C)c(O)c(C)c1Cn1c(=O)n(Cc2c(C)cc(C(C)(C)C)c(O)c2C)c(=O)n(Cc2c(C)cc(C(C)(C)C)c(O)c2C)c1=O`, the Potency result in experiment [1], in [11], in experiment [4], in experiment [5], in experiment [12] and in experiment [6] was “inactive” each time. Besides, the Potency entry in [7] and in [8] was “inactive” each time. Further, the result in experiment [13] was inactive. Further, in experiment [14], the Potency is 27.3 µM (active).

Turning to `O=S(=O)(O)c1ccccc1/C=C/c1ccc(-c2ccc(/C=C/c3ccccc3S(=O)(=O)O)cc2)cc1`, the Potency entry in [11], in experiment [4], in experiment [12], in experiment [7], in experiment [15] and in experiment [9] was “inactive” each time. Further, the Potency result in experiment [10] is “inactive”. Besides, in experiment [5], the Potency is 44.3 µM (active). Moreover, the call in experiment [13] was inactive.

For `O=c1c(O)c(-c2ccc(O)cc2O)oc2cc(O)cc(O)c12`, the Potency result in experiment [20], in [11], in [19], in experiment [4], in experiment [12] and in experiment [7] was “inactive” in each case. Moreover, the compound was classed as inactive in [13].
